Source: PubChem
In the library only some 8.9% were active in any assay of this set; here they are far more common.
SW480 rerep: DNA re-replication induction in SW480 cells; SW480 DNA re-replication, Hoechst DNA content imaging, 48 h; Potency, µM (top dose mostly 46.1 µM), without a hit: at the top dose re-replication activation, usual class: activators; 340,000 compounds, 1.8% hits; further: potency means the concentration at half of the fitted maximal effect; % of control where 0% means no effect; nearly all actives have a fitted effect of over 55% in size
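Per well, 250 cells were exposed to pinned compound for 48 hr. Nuclear DNA was visualised with Hoechst (40 min, 37 C) and total object intensity recorded by fluorescence scanning.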
KB-V1 MDR tox: kills drug-selected multidrug resistant KB-V1 cells | KB-V1 MDR cells viability, CellTiter-Glo, 72 h | Potency, µM (top dose mostly 46.1 µM), actives largely listed as cytotoxic | 400,000 compounds, 3.4% hits | AID 1347076; further: potency means the concentration at half of the fitted maximal effect; on the % scale 0 is the no-effect control and ±100 the full control effect; nearly all actives have a fitted effect of over 60% in size
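Following 72 h at 37 degrees C with compound, KB-V1 cell viability was read by CellTiter-Glo luminescence, medium being phenol-red-free DMEM plus 10% FBS; concentration-response parameters came from normalized, curve-fitted qHTS data.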
D3 ag: activates the human D3 dopamine receptor; P35462; 410,000 compounds, 0.58% hits; max activation, %; D3R DiscoveRx beta-arrestin cells, luminescence, 90 min; in the data active means max activation above about 30%; further: 0% is about no effect
Target sequence (P35462 whole entry, looked up): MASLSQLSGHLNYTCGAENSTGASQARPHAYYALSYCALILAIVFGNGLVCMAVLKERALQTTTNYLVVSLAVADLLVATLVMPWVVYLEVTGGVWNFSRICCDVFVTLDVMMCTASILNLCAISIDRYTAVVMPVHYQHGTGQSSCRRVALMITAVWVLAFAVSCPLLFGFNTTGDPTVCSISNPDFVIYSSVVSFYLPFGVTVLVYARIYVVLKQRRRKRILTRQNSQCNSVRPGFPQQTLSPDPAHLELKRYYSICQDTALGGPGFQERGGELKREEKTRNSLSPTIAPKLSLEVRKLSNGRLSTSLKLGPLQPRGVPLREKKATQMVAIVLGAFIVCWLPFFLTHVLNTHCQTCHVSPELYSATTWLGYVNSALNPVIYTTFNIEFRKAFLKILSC
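Cells at 1500/well, incubated overnight, then treated with pinned compounds (dopamine as control) for 90 min at 37 degrees C. DiscoveRx reagent added for 30 - 60 minutes at room temperature; luminescence read.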
DRD3 antagonist: antagonists of human D3 dopamine receptor; P35462; D3R cells, DiscoveRx beta-arrestin luminescence, antagonist mode; hits give low values; max response, negative = inhibition, %; 360,000 compounds, 2.5% hits; AID 652054; in the data active means max response below about -50%; inconclusive means no clear call, values can overlap the other calls; further: on the % scale 0 is the no-effect control and ±100 the full control effect
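Cells plated overnight at 1500 cells/well, then exposed to library compounds with dopamine controls for 90 minutes at 37 degrees C. DiscoveRx reagent added for 30–60 minutes at room temperature; luminescence read, quantitative HTS format.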
MCF10A rereplic: inducers of DNA re-replication in MCF 10A breast cells | MCF 10A DNA re-replication, Hoechst nuclear intensity, 48 h | Potency, µM (titrated, usually from 46.1 µM), without a hit: at the highest dose activity, positive = re-replication, usual class: activators | 350,000 compounds, 2.9% hits | AID 624296; further: potency means the concentration at half of the fitted maximal effect; % of control where 0% means no effect; nearly all actives have a fitted effect of over 50% in size
KB-3-1 cytotox: kills parental KB-3-1 adenocarcinoma cells; AID 1347075; Potency, µM (series often up to 46.1 µM), hits mostly cytotoxic; KB-3-1 viability, CellTiter-Glo ATP luminescence, 72 h; 400,000 compounds, 1.4% hits; further: potency means the concentration at half of the fitted maximal effect; on the % scale 0 is the no-effect control and ±100 the full control effect; nearly all actives have a fitted effect of over 60% in size
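Cytotoxicity measured as CellTiter-Glo luminescence after 72 h at 37 C. Compound titrations were pinned onto drug-naive KB-3-1 parental adenocarcinoma cells grown in DMEM with 10% FBS, and normalized data fitted to concentration-response curves.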
The depositor's hits bear a star; [ ] = remark or other dose. Unless noted, the call rests on the fitted dose curve; in most records, active means well fitted curve in the direction sought with a large enough effect; inconclusive means small, poorly fitted or top-dose-only effect, or another doubt; inactive means no such curve, though single readings can be large; an effect the other way counts as inactive or inconclusive.

What do the screens show for `c1ccc(-c2cc(-c3nnc4n3N=C(c3ccc5ccccc5c3)CS4)[nH]n2)cc1`?
SW480 rerep: inconclusive; KB-V1 MDR tox: 7.3µM*; D3 ag: -2; DRD3 antagonist: inconclusive; MCF10A rereplic: 4.1µM*; KB-3-1 cytotox: inactive

What do the screens show for `CCOC(=O)c1ccccc1NC(=O)Cn1c(=O)n(CCCC(=O)NCc2ccc3c(c2)OCO3)c(=O)c2ccccc21`?
KB-V1 MDR tox: inactive; D3 ag: -19; KB-3-1 cytotox: inactive

What do the screens show for `CCOc1ccc(NC(=O)CSc2nccn2-c2cccc(C)c2C)cc1`?
KB-V1 MDR tox: inactive; D3 ag: -9; KB-3-1 cytotox: inconclusive

How did Clc1cccc(CNc2cc(-c3ccccc3)nc3nncn23)c1 do in these assays?
D3 ag: 5

What do the screens show for `O=C(C[n+]1cccc(CNC(=O)c2ccc(OC(F)F)cc2)c1)Nc1cccc(C(F)(F)F)c1`?
SW480 rerep: 1%; KB-V1 MDR tox: inconclusive; D3 ag: -3; DRD3 antagonist: -51*; MCF10A rereplic: -9%; KB-3-1 cytotox: inconclusive

How did O=c1c2c(-c3ccccc3)csc2ncn1/N=C/c1ccc(O)c([N+](=O)[O-])c1 do in these assays?
SW480 rerep: -27%; KB-V1 MDR tox: inactive; D3 ag: -2; DRD3 antagonist: -6; MCF10A rereplic: -2%; KB-3-1 cytotox: inactive

How did Cc1cc(C)c(C(=O)Nc2ccc(Br)c(C(F)(F)F)c2)c(C)c1 do in these assays?
SW480 rerep: inconclusive; KB-V1 MDR tox: inactive; D3 ag: 12; DRD3 antagonist: 4; MCF10A rereplic: 23µM*; KB-3-1 cytotox: inconclusive

How did CC(=O)CSc1nsc(SCC(C)=O)c1C#N do in these assays?
SW480 rerep: -3%; KB-V1 MDR tox: inactive; D3 ag: -6; DRD3 antagonist: -69*; MCF10A rereplic: 1%; KB-3-1 cytotox: inconclusive

Results for CC(=O)Nc1ccccc1NC(=O)c1ccc2c(c1)OCO2 ?
KB-V1 MDR tox: inactive; D3 ag: -1; DRD3 antagonist: -18; KB-3-1 cytotox: inactive

Results for CCOC(=O)C1=C(O)/C(=C/c2cn(CC(=O)N3CCCC3)c3ccccc23)SC1=Nc1ccccc1 ?
SW480 rerep: inconclusive; KB-V1 MDR tox: inactive; D3 ag: 2; DRD3 antagonist: 12; MCF10A rereplic: 8.2µM*; KB-3-1 cytotox: 15µM*

Results for CN(C)c1cccc(NC(=O)c2cccc3c(-c4ccc(F)c(F)c4)coc23)c1 ?
KB-V1 MDR tox: inactive; D3 ag: 0; DRD3 antagonist: 49; KB-3-1 cytotox: inactive

Results for CCOC(=O)c1ccc(NC(=O)N2CCOc3ccccc32)cc1 ?
KB-V1 MDR tox: inactive; D3 ag: -14; KB-3-1 cytotox: inactive

How did CCc1ccc(OCC(=O)Nc2ccc(Cl)c(-c3nc4ncccc4o3)c2)cc1 do in these assays?
KB-V1 MDR tox: inactive; D3 ag: 1; KB-3-1 cytotox: inactive

What do the screens show for `O=C(CSC1=Nc2ccccc2C2=NC(CCC(=O)NC3CCCCC3)C(=O)N12)Nc1cccc(Cl)c1` (centres undefined)?
KB-V1 MDR tox: inactive; D3 ag: 4; KB-3-1 cytotox: inactive

How did c1ccc(COc2ccc(OCCCCN3CCCC3)cc2)cc1 do in these assays?
SW480 rerep: 3%; KB-V1 MDR tox: inconclusive; D3 ag: -17; DRD3 antagonist: -14; MCF10A rereplic: inconclusive; KB-3-1 cytotox: inactive

How did O=C1/C(=C/c2ccc(O)cc2)SC(=S)N1Cc1cccnc1 do in these assays?
SW480 rerep: 1%; KB-V1 MDR tox: inactive; D3 ag: -6; DRD3 antagonist: -17; MCF10A rereplic: 10%; KB-3-1 cytotox: inactive

Results for OC(CNCC(c1ccc(Cl)cc1Cl)c1c[nH]c2ccccc12)c1ccccc1 (centres undefined) ?
SW480 rerep: 9%; KB-V1 MDR tox: 23µM*; D3 ag: -7; DRD3 antagonist: -8; MCF10A rereplic: inconclusive; KB-3-1 cytotox: inactive

Results for COc1cc(Cl)c(C)cc1NC(=O)CN1CCN(C(=O)C2CC2)CC1 ?
SW480 rerep: inconclusive; KB-V1 MDR tox: 21µM*; D3 ag: 3; DRD3 antagonist: -7; MCF10A rereplic: -13%; KB-3-1 cytotox: inactive

How did CCc1ccc(NC(=O)C2CCCN(c3nn4cc(-c5ccc(OC)cc5)nc4s3)C2)cc1 (centres undefined) do in these assays?
KB-V1 MDR tox: inconclusive; D3 ag: 13; KB-3-1 cytotox: inactive

What do the screens show for `Cn1c(=O)n(C)c2cc(N3CCCCC3)c(NC(=O)c3c(F)cccc3F)cc21`?
KB-V1 MDR tox: inactive; D3 ag: -14; KB-3-1 cytotox: inactive

What do the screens show for `COc1ccc(C(=O)N/N=C(\c2ccccc2)c2ccccn2)cc1`?
SW480 rerep: inconclusive; KB-V1 MDR tox: 0.65µM*; D3 ag: -13; DRD3 antagonist: -56*; MCF10A rereplic: inconclusive; KB-3-1 cytotox: inactive

Results for COc1ccc(C(O)(CCN2CCCCC2)C2CCCCC2)cc1 (centres undefined) ?
SW480 rerep: -5%; KB-V1 MDR tox: inactive; D3 ag: -41; DRD3 antagonist: -52*; MCF10A rereplic: -3%; KB-3-1 cytotox: inactive

What do the screens show for `CCN(CC)CCCOc1cc2nc(N3CCCN(C)CC3)nc(NC3CCN(C)CC3)c2cc1OC`?
KB-V1 MDR tox: inactive; KB-3-1 cytotox: inconclusive

Results for COc1ccc(C(=O)C2CCN(CC(=O)Nc3ccc(C)cc3)CC2)cc1 ?
SW480 rerep: -7%; KB-V1 MDR tox: inactive; D3 ag: -31; DRD3 antagonist: -113*; MCF10A rereplic: inconclusive; KB-3-1 cytotox: inactive

How did CC1(C)CC(=O)c2c(O)c(-c3ccccc3)c(=O)n(-c3ccccc3)c2C1 do in these assays?
SW480 rerep: -10%; KB-V1 MDR tox: 13µM*; D3 ag: 2; DRD3 antagonist: 1; MCF10A rereplic: 13%; KB-3-1 cytotox: inactive

How did CC(C)(C)OC(=O)N1CCC(c2c(C(=O)NCc3ccc4c(c3)OCO4)cnn2-c2ccc(F)cc2F)CC1 do in these assays?
KB-V1 MDR tox: inactive; D3 ag: 7; KB-3-1 cytotox: inactive

Results for Nc1c(C(=O)OCC2CCCO2)c2nc3ccccc3nc2n1C1CCCC1 (centres undefined) ?
SW480 rerep: 27%; KB-V1 MDR tox: 23µM*; D3 ag: 3; DRD3 antagonist: -11; MCF10A rereplic: inconclusive; KB-3-1 cytotox: inconclusive

What do the screens show for `COc1ccccc1N1CCN(Cc2nc(N)nc(Nc3ccccc3)n2)CC1`?
SW480 rerep: 0%; KB-V1 MDR tox: inactive; D3 ag: -9; DRD3 antagonist: -71*; MCF10A rereplic: 14%; KB-3-1 cytotox: inactive
